Assay results: PubChem BioAssay
For some of these results: Potency and affinity values are given separately. The source made the active and inactive calls. Unless noted, the rule behind the calls is not given here.

Legend:
[1] = antimalarial activity against Dd2 strain (AID 2302;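 active = growth inhibition above 50% at the single 2 µM test dose, taken to imply half-maximal potency below 2 µM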;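 note: 0% = DMSO untreated growth and 100% = chloroquine plus artemisinin killed control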); details: P. falciparum Dd2 in RBCs, LDH growth readout, 72 h; at 2 µM; hits give high values
[2] = HepG2 cytotoxicity, primary screen, cytotoxicity control for P. falciparum antimalarial project, cell-based, ATP luminescence (AID 2303;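 active = inhibition above 50%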;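 note: 0% = DMSO wells and 100% = digitonin-killed cells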); details: HepG2 viability, 24-48 h, at 10 µM, hits give high values
[3] = target: L-lactate dehydrogenase (Plasmodium falciparum (isolate CDC / Honduras)) (UniProt Q27743); assay: PfLDH activity inhibition – cell lysate, 3D7 strain, counter-screen for P. falciparum growth inhibition project (AID 2304);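 note: 0% = vehicle and 100% = reference inhibitor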; details: P. falciparum 3D7 crude extract, LDH APAD/NBT absorbance; at 2 µM; hits give high values
L-lactate dehydrogenase (Plasmodium falciparum (isolate CDC / Honduras)), sequence (Q27743 whole entry, looked up): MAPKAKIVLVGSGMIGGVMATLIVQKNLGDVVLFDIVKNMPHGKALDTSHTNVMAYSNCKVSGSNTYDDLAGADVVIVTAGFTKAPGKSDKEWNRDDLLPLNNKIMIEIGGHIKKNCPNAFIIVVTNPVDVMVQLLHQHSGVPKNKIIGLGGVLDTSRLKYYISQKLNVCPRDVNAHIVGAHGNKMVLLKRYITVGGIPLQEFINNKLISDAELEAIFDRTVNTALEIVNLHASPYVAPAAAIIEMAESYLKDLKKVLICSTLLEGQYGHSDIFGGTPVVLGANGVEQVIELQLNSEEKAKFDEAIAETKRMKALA

[4] = inhibition of 3D7 malaria parasite growth – strain 3D7 (AID 2306);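 note: 0% = DMSO wells and 100% = chloroquine plus artemisinin control wells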; details: P. falciparum 3D7 erythrocytic growth, LDH absorbance, 72 h; at 2 µM; hits give high values
[5] = target: Calcium-dependent protein kinase 1 (Plasmodium falciparum (isolate 3D7)) (UniProt P62344); assay: PfCDPK1 kinase inhibitors, biochemical, TCAMS library (AID 1159585; cut-off not given, nearly all actives have IC50 up to about 0.98 µM;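 note: inhibitors leave more ATP so luminescence rises with inhibition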); details: recombinant PfCDPK1, Kinase-Glo ATP depletion luminescence
Calcium-dependent protein kinase 1 (Plasmodium falciparum (isolate 3D7)), sequence (P62344 whole entry, looked up): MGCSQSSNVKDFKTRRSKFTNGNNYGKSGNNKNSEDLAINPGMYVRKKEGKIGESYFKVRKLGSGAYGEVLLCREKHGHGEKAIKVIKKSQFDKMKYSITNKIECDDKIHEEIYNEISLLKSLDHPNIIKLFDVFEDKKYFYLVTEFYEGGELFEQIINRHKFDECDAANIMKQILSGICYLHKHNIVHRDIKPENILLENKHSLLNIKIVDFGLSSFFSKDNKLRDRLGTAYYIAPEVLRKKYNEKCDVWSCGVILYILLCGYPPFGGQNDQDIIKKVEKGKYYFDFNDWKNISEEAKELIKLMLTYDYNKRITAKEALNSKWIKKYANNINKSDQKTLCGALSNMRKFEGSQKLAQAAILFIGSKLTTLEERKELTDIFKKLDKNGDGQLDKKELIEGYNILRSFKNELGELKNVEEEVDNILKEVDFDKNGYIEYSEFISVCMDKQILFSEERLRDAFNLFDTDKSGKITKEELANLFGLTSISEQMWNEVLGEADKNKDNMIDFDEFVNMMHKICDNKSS

[6] = target: Plasmodium falciparum protein kinase 6 (PK6, PF3D7_1337100) (UniProt Q8IDW1); assay: PfPK6 kinase inhibitors, biochemical, TCAMS library (AID 1159586); details: recombinant PfPK6, Kinase-Glo ATP depletion luminescence
Plasmodium falciparum protein kinase 6 (PK6, PF3D7_1337100), sequence (Q8IDW1 1-305): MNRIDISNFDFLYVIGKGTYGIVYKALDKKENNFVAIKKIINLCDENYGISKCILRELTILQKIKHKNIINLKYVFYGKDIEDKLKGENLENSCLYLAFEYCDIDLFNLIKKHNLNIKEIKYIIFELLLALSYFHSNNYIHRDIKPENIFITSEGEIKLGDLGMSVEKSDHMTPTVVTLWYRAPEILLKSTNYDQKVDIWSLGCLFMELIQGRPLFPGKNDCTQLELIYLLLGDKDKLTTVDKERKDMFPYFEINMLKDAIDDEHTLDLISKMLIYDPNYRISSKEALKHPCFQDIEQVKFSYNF

[7] = target: Protein kinase 7 (PK7), Plasmodium falciparum 3D7 (PF3D7_0213400) (UniProt Q7YTF7); assay: inhibition of Plasmodium PK7 catalytic activity – biochemical, TCAMS antimalarial set, Kinase-Glo luminescence (AID 1159587); details: recombinant PfPK7, Kinase-Glo ATP depletion luminescence
Protein kinase 7 (PK7), Plasmodium falciparum 3D7 (PF3D7_0213400), sequence (Q7YTF7 1-343): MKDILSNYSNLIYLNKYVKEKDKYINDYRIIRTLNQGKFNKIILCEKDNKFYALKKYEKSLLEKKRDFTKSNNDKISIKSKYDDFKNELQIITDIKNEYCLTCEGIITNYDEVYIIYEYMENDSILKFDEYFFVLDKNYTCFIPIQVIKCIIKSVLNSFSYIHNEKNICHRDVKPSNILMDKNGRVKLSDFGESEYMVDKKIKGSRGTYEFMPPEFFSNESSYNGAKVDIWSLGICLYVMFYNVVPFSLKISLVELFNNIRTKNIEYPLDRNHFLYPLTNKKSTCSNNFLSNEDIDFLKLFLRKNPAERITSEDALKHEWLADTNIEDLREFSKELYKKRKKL

[8] = target: Calcium-dependent protein kinase 4 (Plasmodium falciparum (isolate 3D7)) (UniProt Q8IBS5); assay: PfCDPK4 kinase inhibitors, biochemical, TCAMS library (AID 1159588; cut-off not given, nearly all actives have IC50 up to about 0.91 µM); details: recombinant PfCDPK4, Kinase-Glo ATP depletion luminescence
Calcium-dependent protein kinase 4 (Plasmodium falciparum (isolate 3D7)), sequence (Q8IBS5 whole entry, looked up): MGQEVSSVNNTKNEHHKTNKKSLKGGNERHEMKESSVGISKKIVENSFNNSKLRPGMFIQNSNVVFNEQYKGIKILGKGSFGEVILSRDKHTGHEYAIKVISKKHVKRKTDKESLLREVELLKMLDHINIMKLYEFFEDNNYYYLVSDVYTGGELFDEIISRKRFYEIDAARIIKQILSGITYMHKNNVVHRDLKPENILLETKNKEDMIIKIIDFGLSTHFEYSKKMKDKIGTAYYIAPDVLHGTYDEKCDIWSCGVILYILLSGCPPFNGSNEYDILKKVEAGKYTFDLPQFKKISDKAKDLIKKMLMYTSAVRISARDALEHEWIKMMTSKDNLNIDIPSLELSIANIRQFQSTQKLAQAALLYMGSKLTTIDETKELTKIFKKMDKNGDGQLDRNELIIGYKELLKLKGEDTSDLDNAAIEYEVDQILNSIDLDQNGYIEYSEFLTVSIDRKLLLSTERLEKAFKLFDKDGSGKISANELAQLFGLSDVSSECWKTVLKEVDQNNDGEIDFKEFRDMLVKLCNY

CC(C)Oc1cc2c(cc1NS(=O)(=O)c1ccc(-c3ccc(Cl)s3)cc1F)CCN(C)CC2
inactive: growth inhibition [1] 1% | inhibition [2] 23% | inhibition [3] -5% | outcome [5] | outcome [6] | outcome [7] | outcome [8]
active: growth inhibition [4] 99%

COc1ccc(NC(=O)Nc2cccc(-c3ccc(-c4nc5ccc(C(F)(F)F)cc5[nH]4)cc3)c2)cc1
inactive: growth inhibition [1] 29% | inhibition [2] 46% | inhibition [3] 6% | outcome [5] | outcome [6] | outcome [7] | outcome [8]
active: growth inhibition [4] 101%

O=C(NC1CCN(CCN2CCC(c3cn(CCO)c4ccccc34)CC2)CC1)c1ccc(-c2ccc(C(F)(F)F)cc2)cc1
inactive: inhibition [2] 30% | inhibition [3] -1% | outcome [5] | outcome [6] | outcome [7] | outcome [8]
active: growth inhibition [1] 54% | growth inhibition [4] 98%

Clc1ncnc2scc(-c3ccc(Br)cc3)c12
active: growth inhibition [1] 96% | growth inhibition [4] 95%
inactive: inhibition [2] -3% | inhibition [3] -2% | outcome [5] | outcome [6] | outcome [7] | outcome [8]

COc1ccc2nc(C)cc(NN=Cc3ccccc3)c2c1
inactive: growth inhibition [1] 6% | inhibition [2] 4% | inhibition [3] 0% | outcome [5] | outcome [6] | outcome [7] | outcome [8]
active: growth inhibition [4] 80%

Cc1ccc(NC(=O)c2ccc3ncccc3c2)cc1OC1CCN(Cc2ccco2)C1 (stereo not drawn)
active: growth inhibition [4] 86%
inactive: growth inhibition [1] 42% | inhibition [2] 9% | inhibition [3] 2% | outcome [5] | outcome [6] | outcome [7] | outcome [8]

NC(Cc1cccc(I)c1)C(=O)NCC1CCCO1 (stereo not drawn)
active: growth inhibition [1] 50% | inhibition [2] 52% | growth inhibition [4] 98%
inactive: inhibition [3] 1% | outcome [5] | outcome [6] | outcome [7] | outcome [8]

CC(=NN=C(N)N)C(=O)Nc1ccc(Cl)c(Cl)c1
inactive: inhibition [2] -3% | inhibition [3] 0% | outcome [5] | outcome [6] | outcome [7] | outcome [8]
active: growth inhibition [1] 97% | growth inhibition [4] 101%

CC(C)C[C@@H](/C=N/N1CCNC1=O)NC(=O)[C@H](CC(C)C)NC(=O)c1ccc(OCCN2CCOCC2)cc1
active: growth inhibition [1] 89% | growth inhibition [4] 97%
inactive: inhibition [2] 21% | inhibition [3] -4% | outcome [5] | outcome [6] | outcome [7] | outcome [8]

Cc1cccc(C)c1CNc1ccnc2cc(C#N)ccc12
active: growth inhibition [1] 99% | growth inhibition [4] 100%
inactive: inhibition [2] 20% | inhibition [3] -1% | outcome [5] | outcome [6] | outcome [7] | outcome [8]

CCc1nnc2sc(-c3cccc(NC(=O)c4ccc(OC)c(Cl)c4)c3)nn12
inactive: inhibition [2] 3% | inhibition [3] -2% | outcome [5] | outcome [6] | outcome [7] | outcome [8]
active: growth inhibition [1] 55% | growth inhibition [4] 92%

COc1ccc(CN2CCCC(Nc3ccc(F)c(F)c3)C2)c(O)c1 (stereo not drawn)
inactive: inhibition [2] 14% | inhibition [3] 3% | outcome [5] | outcome [6] | outcome [7] | outcome [8]
active: growth inhibition [1] 83% | growth inhibition [4] 95%

Cc1ccc2c(Cl)c(C(=O)N3CCCc4ccccc43)sc2c1
active: growth inhibition [4] 99%
inactive: growth inhibition [1] 15% | inhibition [2] 4% | inhibition [3] 0% | outcome [5] | outcome [6] | outcome [7] | outcome [8]

Cc1cccc2[nH]c(-c3cccc(-c4ccc(NC(=O)c5ccncc5)cc4)c3)nc12
inactive: inhibition [2] 34% | inhibition [3] -5% | outcome [5] | outcome [6] | outcome [7] | outcome [8]
active: growth inhibition [1] 74% | growth inhibition [4] 98%

CCCCCCCCCn1c(NCc2cc(Cl)ccc2O)nc2ccccc21
inactive: inhibition [2] 13% | inhibition [3] -4% | outcome [5] | outcome [6] | outcome [7] | outcome [8]
active: growth inhibition [1] 92% | growth inhibition [4] 97%

CN(C)c1ccc(NC(=O)Nc2ccnc3ccc(Br)cc23)cc1
inactive: growth inhibition [1] 21% | inhibition [2] -5% | inhibition [3] 6% | outcome [5] | outcome [6] | outcome [7] | outcome [8]
active: growth inhibition [4] 91%

CCOc1cc(C(=O)NCCN2CCCCC2)ccc1-c1nc2ccc(Cl)cc2[nH]1
active: growth inhibition [4] 99%
inactive: growth inhibition [1] 8% | inhibition [2] 4% | inhibition [3] -3% | outcome [5] | outcome [6] | outcome [7] | outcome [8]

CC(C)COc1ccc(Cl)cc1Cc1ccc(-c2nc3ccc(Cl)cc3[nH]2)o1
inactive: inhibition [2] 19% | inhibition [3] -1% | outcome [5] | outcome [6] | outcome [7] | outcome [8]
active: growth inhibition [1] 96% | growth inhibition [4] 97%

NS(=O)(=O)c1ccc(CNc2ccc3ncc(-c4ccc(OC(F)(F)F)cc4)n3n2)cc1
inactive: inhibition [2] 10% | inhibition [3] -7% | outcome [5] | outcome [6] | outcome [7] | outcome [8]
active: growth inhibition [1] 99% | growth inhibition [4] 97%

O=C(Nc1cccnc1)c1cn(-c2ccccc2)nc1-c1cccs1
active: growth inhibition [1] 61% | growth inhibition [4] 99%
inactive: inhibition [2] 3% | inhibition [3] -3% | outcome [5] | outcome [6] | outcome [7] | outcome [8]

CCCc1cc(=O)[nH]c(-n2nc(C)cc2NC(=O)C(CC)c2ccccc2)n1 (stereo not drawn)
active: growth inhibition [1] 63% | growth inhibition [4] 94%
inactive: inhibition [2] 41% | inhibition [3] -2% | outcome [5] | outcome [6] | outcome [7] | outcome [8]

CC(C)COc1ccc(Cl)cc1Cc1ccc(-c2nc3ccc(CCN4CCCC4)cc3[nH]2)o1
active: growth inhibition [1] 94% | growth inhibition [4] 100%
inactive: inhibition [2] 34% | inhibition [3] 1% | outcome [5] | outcome [6] | outcome [7] | outcome [8]

COc1cc2nc(NCCn3nc(C)cc3C)nc(NCCc3ccccc3)c2cc1OC
active: growth inhibition [1] 100% | growth inhibition [4] 103%
inactive: inhibition [2] 28% | inhibition [3] -3% | outcome [5] | outcome [6] | outcome [7] | outcome [8]

Cc1cccc(N2CCN(C3CCC(NC(=O)c4cc5ccccc5[nH]4)CC3)CC2)c1C (stereo not drawn)
active: growth inhibition [4] 101%
inactive: growth inhibition [1] 21% | inhibition [2] 49% | inhibition [3] -4% | outcome [5] | outcome [6] | outcome [7] | outcome [8]

CCN(CC)CCN(Cc1ccc(-c2ccc(C(F)(F)F)cc2)cc1)C(=O)Cn1c(CCc2ccc(F)c(F)c2F)nc(=O)c2ccccc21
active: growth inhibition [1] 66% | growth inhibition [4] 97%
inactive: inhibition [2] 38% | inhibition [3] -10% | outcome [5] | outcome [6] | outcome [7] | outcome [8]

O=C(c1ccc([N+](=O)[O-])o1)N1CCC(c2cn(Cc3cccc(F)c3)c3ccccc23)CC1
active: growth inhibition [1] 95% | growth inhibition [4] 97%
inactive: inhibition [2] 1% | inhibition [3] -2% | outcome [5] | outcome [6] | outcome [7] | outcome [8]

CN(C)CCOc1ccc(N2CCN(CCCCNC(=O)c3ccc(NC(=O)c4ccc(Cl)cc4)cc3)CC2)cc1
active: growth inhibition [1] 98% | growth inhibition [4] 99%
inactive: inhibition [2] 13% | inhibition [3] 0% | outcome [5] | outcome [6] | outcome [7] | outcome [8]

CCN(CCCN1CCCCC1)c1cc(C)nc(Nc2ccc(Cl)cc2C)n1
active: growth inhibition [4] 95%
inactive: growth inhibition [1] 46% | inhibition [2] 44% | inhibition [3] 2% | outcome [5] | outcome [6] | outcome [7] | outcome [8]

O=C(Nc1cc(=O)[nH]c2nc(-c3ccccc3)nn12)C1CCCCC1
active: growth inhibition [1] 89% | growth inhibition [4] 86%
inactive: inhibition [2] -9% | inhibition [3] -4% | outcome [5] | outcome [6] | outcome [7] | outcome [8]

COc1ccc(NC(=O)/C=C/c2ccccc2Cl)cc1OCCN1CCC(N2CCN(C)CC2)CC1
inactive: growth inhibition [1] 49% | inhibition [2] 19% | inhibition [3] 5% | outcome [5] | outcome [6] | outcome [7] | outcome [8]
active: growth inhibition [4] 102%

CC(C)(C)CNc1noc(-c2sccc2Br)n1
active: growth inhibition [1] 71% | growth inhibition [4] 82%
inactive: inhibition [2] 4% | inhibition [3] -7% | outcome [5] | outcome [6] | outcome [7] | outcome [8]

CCCNCc1ccc(-c2ccc(CN(Cc3cnc(C)cn3)C(=O)CC#N)cc2)nc1
inactive: growth inhibition [1] -3% | inhibition [2] 4% | inhibition [3] 5% | outcome [5] | outcome [6] | outcome [7] | outcome [8]
active: growth inhibition [4] 92%

O=C(Nc1ccccc1)Nc1ccc(-n2ccc(C(F)(F)F)n2)cc1
inactive: inhibition [2] 15% | inhibition [3] -5% | outcome [5] | outcome [6] | outcome [7] | outcome [8]
active: growth inhibition [1] 85% | growth inhibition [4] 95%

COc1cccc(-c2cc(C(=O)NC3CCC(N4CCC(c5ccccc5C)CC4)CC3)[nH]n2)c1 (stereo not drawn)
active: growth inhibition [1] 58% | inhibition [2] 60% | growth inhibition [4] 99%
inactive: inhibition [3] -2% | outcome [5] | outcome [6] | outcome [7] | outcome [8]

CCn1ccc2c(N3CCCCS3(=O)=O)cc(C(=O)N[C@@H](Cc3ccccc3)[C@H](O)CNC3CCCCC3)cc21
active: growth inhibition [1] 98% | growth inhibition [4] 98%
inactive: inhibition [2] 1% | inhibition [3] 1% | outcome [5] | outcome [6] | outcome [7] | outcome [8]

COC1CCC(C(=O)Nc2ccc(-c3cccc(-c4nc5ccc(C(F)(F)F)cc5[nH]4)c3)cc2)CC1 (stereo not drawn)
inactive: growth inhibition [1] 48% | inhibition [3] -2% | outcome [5] | outcome [6] | outcome [7] | outcome [8]
active: inhibition [2] 69% | growth inhibition [4] 85%

O=C(/C=C/c1ccc(Cl)c(Cl)c1)NCCCCN1CCCN(C(=O)Nc2ccc(Cl)c(Cl)c2)CC1
active: growth inhibition [4] 96%
inactive: growth inhibition [1] 1% | inhibition [2] 22% | inhibition [3] 3% | outcome [5] | outcome [6] | outcome [7] | outcome [8]

O=C(Nc1ccc(Cl)c(C(F)(F)F)c1)NC1CCN(CCCCCNC(=O)[C@@H]2C[C@H]2c2ccc(Cl)c(Cl)c2)CC1
inactive: growth inhibition [1] 41% | inhibition [3] -1% | outcome [5] | outcome [6] | outcome [7] | outcome [8]
active: inhibition [2] 79% | growth inhibition [4] 100%

O=S(=O)(c1ccccc1Cl)N1CCCCC(c2ccc(C(F)(F)F)cc2)=N1
active: growth inhibition [1] 72% | growth inhibition [4] 86%
inactive: inhibition [2] 22% | inhibition [3] 4% | outcome [5] | outcome [6] | outcome [7] | outcome [8]

COCCN1CCC(CNCC(C)(C)c2nc(-c3ccc(Cl)c(O)c3)c(-c3ccncc3)[nH]2)CC1
active: growth inhibition [4] 102%
inactive: growth inhibition [1] 2% | inhibition [2] -15% | inhibition [3] -1% | outcome [5] | outcome [6] | outcome [7] | outcome [8]

CC=CCON1C(N)=NC(N)=NC1(C)C
inactive: growth inhibition [1] 1% | inhibition [3] 5% | outcome [5] | outcome [6] | outcome [7] | outcome [8]
active: inhibition [2] 57% | growth inhibition [4] 94%
